Source: PubChem BioAssay AID1508600 (Functional Genomics Laboratory (NCATS/FGL), 2020)
Out of some 53,000 sequences screened, about 3,700 (7%) were called active.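 How the source made its calls: active means gene knockdowns whose robust z-score for IL-1 alpha signal is at least 2 or at most -2, so actives lie on both sides; inactive means the rest.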 Only a selection was taken, and actives are over-represented in it overall.

test: Components of the Cytosolic LPS Sensing Pathway: Gene Identification via Genome-wide siRNA Screen; conditions: RAW264.7 macrophages, IL-1a HTRF, actives lie on both sides, screened at 100 nM (by protocol), cells primed 5 h with Pam3CSK4 first;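 further: robust z of the log signal after scaling to non-targeting control siRNA wells of the plate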
In short: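 Three distinct siRNAs per gene were tested singly at 100 nM in RAW264.7 macrophages. Following Pam3CSK4 priming and 24 hour LipidA transfection, IL-1a secretion was read by HTRF.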

z-score, active:
GGCCUUUCAUGAAAGCUCATT against Ublcp1 -3.07, GGUACUACUGUGGCUAAGCTT against 1700120K04Rik 2.71, GGAACACUACCGUUUUGGGTT against Ehd2 2.55, GGAGUUGAGGUGAUUAUCUTT against Olfr1222 -2.33, CCUUCAUGCAACAGCUACUTT against Nckap5l -2.57, GGAAAUCGAGGUUACAAGUTT against Isy1 -2.64, CCACUGUGAGACACAUAAGTT against Muc4 -3.25, GGUCAUGGCUGGAUUUCUUTT against Olfr1462 -2.42, GGAAAUGUUUAUCACGGUUTT against Scube2 2.05, GCCCUGUGCUUGGCAACAUTT against Ssbp3 -2.36, GGUGCAGCACUUCAAAGUGTT against Grap 2.41, GGAAGUUCCACCAUACCUCTT against Cypt4 -2.5, GGUCCUGAAGAUACAUAUUTT against Taf2 -2.42, GCUGGAGACGUAUUUGUCCTT against Olfr294 2.17, GCAAGACCGAAGUCACGGATT against Krt19 2.87, CCCAGUACAGCCUUGUGGUTT against Med25 -2.02, GCAUUAAUUGCUUCUCUUATT against Nup155 -2.35, GCAGAGACUACUUAGCAAGTT against Adprm 2.29, GGUGGUCUACCAGCAUUUGTT against Pde4dip 2.16, GGAGGACAAUGAGGACGAUTT against Chrac1 2.1, UGAUAUUUGGUGUAUUCAGTT against Olfr972 -2.06, GGAGAUGUGUUGAGUUUUCTT against Abcg2 4.47, GCUGGGUCCACAUGAAUCATT against Sucnr1 2.7, GCCCUACCAAAAGGAUGAUTT against Cfap300 -2.02

z-score, inactive:
GCCUUUCAUACAUUCAACATT against Olfr313 -1.49, GCUUGAUAGGGAACUUAAUTT against Olfr805 -1.57, GGAGCGAGUAGACAUUCUGTT against Rdh13 1.72, CCUCCACAUUUAUUUGCUATT against Mbtd1 1.23, GCUUGGUAGAGAUGUUAAATT against Ryr3 -0.119, GAGAACCAGGCUAUGUCUGTT against Defa-rs10 0.623, GGAUGCCUGAGUGCUACAUTT against Lsm4 -0.837, GGUUGAUAAAGGAGCCAUCTT against Mcts1 1.02, GGUCUGUGAAAUGAAAAAUTT against Brix1 -0.473, UCAGGUCGCUGCUAAACUCTT against Ccdc57 -1.26, GGUUGAGUUGGAUGACCUUTT against Lsm10 -1.91, GGCAGUCAAUAGUGGCCUGTT against Bcor 1.12, GGCUUGGAAUGACACUACUTT against Maged1 -1.12, CCUUUGGAAUUUCUAAUACTT against Stil -0.286, GGUAUUUGGAGUACCCUUUTT against Arhgap11a 0.196, UGUUACUGGACUCUCCACATT against Olfr320 0.372, GCUCUGUUCACACGUUUAATT against Arhgap10 -0.898, CCACUUCUACAUACUUAAUTT against Plau 0.62, GGAUCAUCUCUUUGGGCUGTT against Tmem37 0.127, CCACUAUUUAAUCUUACCGTT against Hoxc13 0.175, GGAUCAUUUGUUAAUGUACTT against Ddx3y 0.0896, GCUUGGUGGGUUUGUUGAUTT against Slc28a1 -0.113, GGCAUUUAUUAUCAGGCUGTT against Pes1 0.665, GGACAAGUCCUUUGCUGUGTT against Zmynd8 -1.35, GACGAUUCUCUGUUGGUGUTT against Hcrt 0.577, GGCUCAACCAAGAAAGGCUTT against 4930591A17Rik -1.28, GGCAUUUGAGUGGACUGUUTT against Hirip3 0.421, CCUGGACAUAACCAAUGUATT against Glrp1 1.5, GGGAUGGAGGAGGAGCUUATT against Bad 0.86, GGUUAUUUCCCUGUUUUCATT against Olfr532 1.5, GGACUAUUCACACUAAGUCTT against Them5 -0.214, GGGUCAUGAAACCUACCUUTT against Hikeshi 0.182, CGCAGGACUAUAAACUGAATT against Ptdss2 0.954, CCUAAGGUCAAGAUAUAGCTT against Cep55 0.121, GCCUUUACCCAAAUUAUCATT against Defb4 0.567, GGAGAAAUAAAUGACUUGCTT against Zswim2 -0.762, GGCUGACUUUCUGUCACAGTT against Olfr655 1.03, GCUGUGAAGAAUCAGAUAGTT against Aatf -0.155, CGACCACAUGAGGAUGCAUTT against Zbtb20 -0.974, CGAGGUCAAUAUCAUUCCATT against Serpinb11 0.727, GCUUAUGAUUCCAAGGCAGTT against Serpina6 0.9, GGAUAUCCUUACAAGGACCTT against Tmco3 -0.646, CCAAAUGUAACUGGUGUAATT against Aif1l -0.69, CGGAUGAGGUUUCUUUUAUTT against Phkb 0.415, GGACAAUACGGAGAAAGAUTT against Mdfic -0.522, CCAGCCUCUUCUAAUACACTT against Preb -0.413, GCAAUCAUUUCUUCAUCUATT against Olfr148 0.255, GGAUGAGAGUAAGAUCUCGTT against Vipr2 -0.296, GGUGAAUGUAUAAGUUAUGTT against Icam1 1, GGAGGAUGACAAAAUCUAUTT against Rnf113a2 1.25, GGACUUGCCACCCAGGAAATT against Apba3 -0.175, GGAAGUUCAUCAUGAUAUCTT against Cxadr -0.108, GGUGACCACUUCAUGUCACTT against Tmem138 -1.28, GGAACAGUCCUACUGAUAUTT against Cdkn1a -0.271, GGAUGAAAGUCCAACCACATT against Tulp2 -0.17, CCAUAAAUCAUGAACUGGUTT against Sesn3 -1.41, GGAGACUGUCUAAUAAAAATT against Medag 0.0572, GCAGACCAGACAGUAUUACTT against Zeb1 1.22, GGAACUGAAGGGCAAUAUCTT against Kifc5b 1.99, GGUAUCAGACAGCUGUAACTT against Mptx1 0.359, GGCCCAAGAGAUUGAUCAATT against Ivd -0.565, GGUAUCACUACUUUUUAGUTT against Eri3 -0.742, GGACAUCUGGUUAUGAAUGTT against B3galt6 -0.111, GGUGUUUAUCGACAGGUACTT against Myo15 0.126, GGCUCAGAAACAACAGGCUTT against Sh2d3c -1.19, GCCCUUAAUUGAACAAAUATT against Otud7b 0.0529, GGCUCUAUCUUAAAAUAACTT against 4930542C12Rik 0.125, GACUUACUUGCAUCACUGATT against Vmn1r4 -0.732, GGCACAUAGCCAUACCAGATT against Fbxw17 0.0511, GGCCUCGUCAUUUUACAGGTT against Mcee 0.098, CGGAUCUGAGAUAAAGACGTT against Arsj 1, CCCUGGUCGUCAUUUUCAATT against Morc2b 1.54, GGUGGACUCAUUCUAAUACTT against Nudt1 -1.06, GCCACCAUUAAAAGACUGATT against Gdnf 0.737, GCAGGCAUCGUGUUUACCATT against Cdh20 1.86, AUCUCUCCUGUUCUAACACTT against Olfr26 -0.242, GGUGAACCUCAACAGACUCTT against Gtf3c4 -1.7, GGAGGAAAGAAGUCCUACATT against Rnase2b -0.835, GGAGCGAAGUGAUGAAUAATT against Prph2 0.0677, GGUCGGUUGCUUUAGUGAATT against Magee2 1.42, GGAAGGUCAUGUGAAUAUCTT against A930002I21Rik -1.6, GGUGGAGAAAUCUGCUAAUTT against Lta4h 1.99, GGAAUACAAAGAUAGCUUCTT against Atrn 0.786, GGCCGUUAUUAAAUUCAUATT against Twsg1 -0.609
